According to PubChem BioAssay (NCI):
Compounds without any hit were thinned out: in the full panel of roughly 83,000, 20% have a hit.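 Growth was measured after 48 h exposure to one concentration of compound in 96-well plates. Values under 10 count as active.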 Values without a mark were called inactive. The source made the active and inactive calls.

Tests used:
Assay in all cases: NCI-60 one-dose screen, 48 h (100 = growth as untreated, 0 = no growth, -100 = all killed)
Settings in all cases: 10 µM unless noted
OVCAR-8 ovarian = tested on: OVCAR-8 ovarian
OVCAR-5 ovarian = tested on: OVCAR-5 ovarian
OVCAR-4 ovarian = tested on: OVCAR-4 ovarian
SK-OV-3 ovarian = tested on: SK-OV-3 ovarian
IGROV1 ovarian = tested on: IGROV1 ovarian
OVCAR-3 ovarian = tested on: OVCAR-3 ovarian
NCI/ADR-RES ovarian = tested on: NCI/ADR-RES ovarian
T-47D breast = tested on: T-47D breast
BT-549 breast = tested on: BT-549 breast
MDA-MB-435 melanoma = tested on: MDA-MB-435 melanoma
SW-620 colon = tested on: SW-620 colon
MCF7 breast = tested on: MCF7 breast
HCT-116 colon = tested on: HCT-116 colon
HCC-2998 colon = tested on: HCC-2998 colon
KM12 colon = tested on: KM12 colon
HS 578T breast = tested on: HS 578T breast

SMILES | growth (OVCAR-8 ovarian) | growth (OVCAR-5 ovarian) | growth (OVCAR-4 ovarian) | growth (SK-OV-3 ovarian) | growth (IGROV1 ovarian) | growth (OVCAR-3 ovarian) | growth (NCI/ADR-RES ovarian) | growth (T-47D breast) | growth (BT-549 breast) | growth (MDA-MB-435 melanoma) | growth (SW-620 colon) | growth (MCF7 breast) | growth (HCT-116 colon) | growth (HCC-2998 colon) | growth (KM12 colon) | growth (HS 578T breast)
COc1ccc(-c2nc(SCCC(C)C)nc(N/N=C\c3cccc(Cl)c3)c2C#N)cc1 | 57.7% | 84.3% | -13.4% (active) | 84% | 76.2% | 38.5% | 79.2% | 59.7% | 85.5% | 88.5% | 54.4% | 73.3% | 33.3% | 92.2% | 90.6% | 
COC(=O)c1ccc(C2Nc3ccc(S(=O)(=O)Nc4ccc(C)c(C)c4)cc3C3OCCC23)cc1 (stereo not given) | 92% | 95.7% | 82.8% | 92% | 84.4% | 79.1% | 88.5% | 51.1% | 84.7% | 94.7% | 78.5% | 43.1% | 62.1% | 111% | 78.1% | 100%
c1csc(-c2c3ccc(=[N+]4CCCCC4)cc-3oc3cc(N4CCCCC4)ccc23)c1 | -33.5% (active) | -83.1% (active) | -54.3% (active) | -89% (active) | -67.1% (active) | -96.9% (active) | -38.9% (active) | -60.7% (active) |  | -46.5% (active) | -76% (active) | -57.2% (active) |  | -94.2% (active) | -92.9% (active) | -20.7% (active)
O=c1c2cc(F)ccc2sc2c(Nc3cccnc3)nc3ccccc3c12 | 89.1% | 57.8% | 105% | 93.9% | 73.7% | 108% | 90.4% | 84.7% | 98.7% | 99.1% | 85.6% | 55.1% | 61.5% | 94.1% | 89.2% | 74%
O=c1c2cc(F)ccc2sc2c(NCCN3CCCCC3)nc3ccccc3c12 | 57.6% |  | 50.7% | 78.8% | 27.3% | 31.5% | 67.1% | 66.9% | 75.1% | 29.5% | 29.1% | 15.8% | 25.3% | 13.9% | 29% | 56%
Cc1ccc(NS(=O)(=O)c2ccc3c(c2)C(=O)CC(c2ccc(C(=O)C(C)C)cc2)N3)cc1C (stereo not given) | 73.4% | 80.1% | 62.9% | 74.4% | 66.8% | 74.4% | 56.3% | 39.8% | 65.6% | 58.3% | 70.5% | 37.4% | 54% | 89.9% | 71.9% | 73.2%
O=C(CSc1nnc(-c2ccc(NC(=O)c3cccnc3)cc2)o1)Nc1cccc(Br)c1 | 88.7% | 99.3% | 93.8% | 110% | 80.5% | 107% | 93.8% | 56.5% |  | 94.3% | 96.8% | 90.3% | 58.7% | 106% | 105% | 
C[n+]1cc2c3c(ccc2c2ccc4cc5c(cc4c21)OCO5)OCO3 | -79.5% (active) | -65.5% (active) |  | -99.5% (active) | -83.2% (active) | -93.5% (active) | -36.4% (active) | -78.2% (active) | -91.7% (active) | -85.8% (active) | -67.3% (active) | -72.5% (active) | -89.2% (active) | -82.1% (active) | -78.5% (active) | 
CC1OC(O[C@H]2/C=C/C=C/C=C/C=C/C=C/C=C/C=C/[C@H](C)[C@@H](O)[C@@H](C)[C@H](C)OC(=O)CC(O)CC(O)CCC(O)C(O)CC(O)C[C@]3(O)C[C@H](O)C(C(=O)O)C(C2)O3)C(O)[C@H](N)C1O (stereo not given in full) | 23.8% | -21% (active) |  | 38% | 16.6% | -42.3% (active) | -29.9% (active) | 54.3% | 36.6% | -69.5% (active) | -24.9% (active) | 28.8% | -38.1% (active) | 53.5% | 41.6% | -18.7% (active)
CCOP(=O)(OCC)C1CP(=O)(c2ccccc2)CC(C)=C1Cl (stereo not given) | 85.7% | 97.8% | 107% | 127% |  | 104% | 93.5% | 102% | 129% | 110% | 105% | 102% | 91.5% | 102% | 109% | 112%
CN(c1ccccc1)c1ccc2c(c1)OCCC21CC1Nc1cnccc1C(=O)O (stereo not given) | 54.9% | 96.2% | 75.3% | 69.1% | 75.1% | 77.1% | 73.8% | 72.6% | 64.8% | 82.6% | 80.2% | 65.8% | 33% | 68.2% | 64.2% | 
